# Experimental data taken from PubChem BioAssay.
# Activity calls are given as the source filed them.
# Experiments:
# Albumin (Bos taurus) = Albumin (Bos taurus) (UniProt P02769); test: bovine serum albumin binders on microarray, profiling panel, artefact control for SMM control protein annotation, biochemical, small-molecule microarray, Alexa647 label, 635/667 nm fluorescence (AID 1118); conditions: BSA-A647 binding, fluorescence 635 nm, higher = more signal;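 note: score merges 667 nm emission intensity and signal-to-noise per printed compound spot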
# [1] = small-molecule microarray binders of probe aXIP, primary screen, biochemical, NeuroSMM set, 635/667 nm fluorescence (AID 1119); conditions: higher = more signal, called active from +8 up or from −8 down;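 note: probe is the protein aXip251-270 applied at 1 µg/mL to compound-printed slides; binding of probe to printed compounds measured as 667 nm fluorescence plus signal to noise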
# [2] = small-molecule binders of probe aNOTCH3, primary screen, biochemical, small-molecule microarray, 635/667 nm fluorescence (AID 1120); conditions: higher = more signal;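 note: probe is a biotin-tagged antibody raised against NOTCH3 rather than NOTCH3 protein; score merges spot fluorescence near 667 nm with spot signal to noise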
# [3] = small-molecule binders of probe aNOTCH2, primary screen, biochemical, small-molecule microarray, 635/667 nm fluorescence (AID 1121); conditions: higher = more signal;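 note: score merges feature fluorescence read at 667 nm with its signal to noise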
# [4] = target: Carbonic anhydrase 2 (Homo sapiens) (UniProt P00918); test: CAII small-molecule binders, profiling panel, biochemical, small-molecule microarray, Alexa647-labelled CAII (AID 1122); conditions: CAII-A647 binding fluorescence, higher = more signal
# [5] = COS7 lysate on small-molecule microarray, probe aHis, 635 nm (AID 1123); conditions: COS7 cell lysate, fluorescence, higher = more signal;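 note: z-score combines 667nm fluorescence intensity with signal-to-noise per printed compound spot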
# [6] = compound binding in COS7 lysate, probe aLAP1, primary screen, cell lysate, small-molecule microarray (AID 1124); conditions: probe aLAP1, fluorescence, higher = more signal;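 note: lysate comes from COS7 cells expressing LAP1 and is applied at 0.3 µg/mL; score merges spot fluorescence near 667 nm with signal-to-noise over triplicate slides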
# Sam68 (KHDRBS1) = test: Sam68 small-molecule binders, primary screen, biochemical, small-molecule microarray, 635 nm fluorescence (AID 1125); conditions: small-molecule microarray binding, higher = more signal;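 note: score merges 667 nm channel intensity with signal to noise over triplicate slides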
# [7] = system: Chordin-like protein 2 (CHRDL2); test: CHRDL2 small-molecule binders, primary screen, biochemical, small-molecule microarray, 635 nm fluorescence (AID 1126); conditions: small-molecule microarray binding, fluorescence 635 nm; higher = more signal;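 note: printed compound slides probed with Chrdl2 protein at 4 µg/mL for 1 h at 4 C; score merges 667 nm emission intensity with signal to noise over three replicate slides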
# [8] = target: Concanavalin-A (Canavalia ensiformis) (UniProt P02866); test: ConA small-molecule binders, primary screen, artefact control for SMM control protein annotation, biochemical, small-molecule microarray, Alexa647 label, 635 nm (AID 1127); conditions: ConA-A647 binding fluorescence, higher = more signal;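 note: z combines 667 nm emission intensity with signal-to-noise across three replicate slides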
# Chain of Concanavalin-A (Canavalia ensiformis) (P02866 whole entry, looked up): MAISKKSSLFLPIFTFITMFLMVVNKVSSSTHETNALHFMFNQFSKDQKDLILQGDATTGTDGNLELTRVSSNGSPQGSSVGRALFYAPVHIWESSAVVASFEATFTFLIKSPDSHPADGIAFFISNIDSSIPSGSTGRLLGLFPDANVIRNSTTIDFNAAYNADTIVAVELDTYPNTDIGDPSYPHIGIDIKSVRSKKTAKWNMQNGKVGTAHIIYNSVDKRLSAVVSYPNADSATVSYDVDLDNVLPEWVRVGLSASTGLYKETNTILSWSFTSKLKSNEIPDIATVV
# Chain of Albumin (Bos taurus) (P02769 whole entry, looked up): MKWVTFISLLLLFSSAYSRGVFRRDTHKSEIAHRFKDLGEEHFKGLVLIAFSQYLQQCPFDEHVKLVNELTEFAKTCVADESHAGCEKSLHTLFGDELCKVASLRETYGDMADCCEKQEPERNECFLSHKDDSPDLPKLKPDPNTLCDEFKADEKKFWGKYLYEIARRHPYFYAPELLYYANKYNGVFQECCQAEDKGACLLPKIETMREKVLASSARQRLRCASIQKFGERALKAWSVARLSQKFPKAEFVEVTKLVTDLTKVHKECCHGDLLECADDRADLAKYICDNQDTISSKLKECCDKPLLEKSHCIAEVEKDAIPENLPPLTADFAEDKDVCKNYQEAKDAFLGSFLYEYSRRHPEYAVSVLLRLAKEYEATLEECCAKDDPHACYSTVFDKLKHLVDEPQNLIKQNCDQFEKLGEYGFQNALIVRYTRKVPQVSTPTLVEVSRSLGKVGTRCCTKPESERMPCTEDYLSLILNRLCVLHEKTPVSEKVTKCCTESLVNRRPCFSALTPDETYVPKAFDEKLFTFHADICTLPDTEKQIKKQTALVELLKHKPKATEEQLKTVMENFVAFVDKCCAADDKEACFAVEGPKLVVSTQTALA
Compound,composite z-score (Albumin (Bos taurus)),composite Z-score [1],composite z-score [2],composite z-score [3],composite z-score [4],composite z-score [5],composite z-score [6],composite z-score (Sam68 (KHDRBS1)),composite z-score [7],composite z-score [8]
CCOC(=O)C[C@H]1[C@H](OC(=O)c2ccc(-c3ccccc3)cc2)[C@@H](NC(=O)Cc2ccc(OC)cc2)c2cc(OCCCO)ccc2N1C(=O)c1ccccc1,0.167,0.0175 (inactive),0.15,-0.135,-0.0516,0.614,-0.105,0.264,-0.348,0.0776
CO[C@H]1O[C@H](CO)[C@@H](OC(=O)Nc2ccc(Oc3ccccc3)cc2)[C@H](OC(=O)Nc2ccc3c(c2)OCO3)[C@H]1OC(=O)Nc1ccc2c(c1)OCO2,0.703,0.705 (inactive),0.264,0.0976,0.471,2.19,0.763,1.3,0.317,1.12
CCN(CC)c1ccc(N2CC=CC34O[C@@H]5C=CCCOC(=O)C5[C@H]3C(=O)N(CCCCCCO)[C@@H]4C2=O)cc1 (stereo not given in full),0.254,0.469 (inactive),-0.276,-0.203,0.885,2.79,1.46,0.114,-0.489,-0.1
COC(=O)[C@@]1(Cc2ccc(OC)cc2)[C@H]2c3cc(C(=O)N4CCCC4)n(CCN4CNCC4=O)c3C[C@H]2CN1C(=O)c1ccccc1,1.1,0.413 (inactive),1.49,0.967,0.57,1.79,0.104,-0.764,-0.316,-0.234
COc1ccc(C#Cc2ccc3c(c2)[C@]2(C(=O)N3)[C@H](c3ccccc3OCCO)N3[C@H](c4ccccc4)[C@H](c4ccccc4)OC(=O)[C@H]3[C@@H]2C(=O)Nc2nc3ccccc3s2)cc1,0.187,0.317 (inactive),1.12,0.0559,0.327,0.646,0.0878,1.31,0.886,0.931
CO[C@H]1O[C@H](CO)[C@@H](OC(=O)Nc2ccccc2)[C@H](OC(=O)Nc2ccccc2)[C@@H]1OC(=O)Nc1ccccc1,0.809,-0.0073 (inactive),0.289,-0.0847,0.824,1.29,0.947,1.3,0.136,1.12
CCCCCN1CC=CC23O[C@@H]4C=CCCOC(=O)C4[C@H]2C(=O)N(CCCCCO)[C@@H]3C1=O (stereo not given in full),0.337,0.0269 (inactive),-0.213,-0.142,0.846,0.718,0.57,-1.22,-0.17,-0.406
CCCCCCc1nc(-c2ccc(OC)nc2)cc2c1[Si](C(C)C)(C(C)C)O[C@H]2c1ccccc1,-0.807,0.131 (inactive),-0.0864,-0.166,-0.0224,0.0277,-0.08,-0.187,1.12,0.0837
CCCC=C(CCC)[C@@H](NC(=O)c1cccs1)c1ccc(C(F)(F)F)cc1,0.868,0.23 (inactive),0.224,-0.0027,0.173,0.0705,0.156,1.23,-0.595,0.79
C[N+](C)(C)CCCCNC(=O)[C@@H]1C[C@@H]2C(=O)N[C@@H](Cc3ccccc3)C(=O)N2[C@@H]1c1cccc(OCCO)c1,-0.634,0.668 (inactive),-0.217,-0.199,0.66,0.959,-0.15,-0.174,1.04,-0.504
CN1C(=O)C2C=CC(C(O)c3ccc([N+](=O)[O-])cc3)N(N3CCCCC3)C2C1=O (stereo not given),0.818,-0.0829 (inactive),0.246,0.0791,0.673,1.55,0.761,1.26,0.172,1.09
C=CC1(C(=O)OC)CC=C(C(=O)OC)CC1 (stereo not given),0.714,0.257 (inactive),-0.0077,-0.0661,0.613,0.732,0.872,0.82,0.556,0.339
[N-]=[N+]=NCc1ccccc1[C@@H]1OC(c2ccc(OCCCO)cc2)=N[C@]1(Cc1ccccc1)C(N)=O,0.979,-0.791 (inactive),0.526,0.0646,0.783,1.79,0.222,1.3,-0.692,1.16
CC(=O)NCCCC[C@@H]1NC(=O)[C@@H]2C[C@H](C(=O)NCCCCCNC(=O)CS)[C@H](c3cccc(OCCO)c3)N2C1=O,-0.0839,0.648 (inactive),-0.205,-0.159,-0.0086,-0.0704,-0.0909,0.254,1.05,0.241
